Screens as filed in PubChem.
Compounds with a hit are over-represented: about 7.1% of the library has one in this group of screens.
S2 tox = reduces viability in counter-screen for ATXN expression inhibitors; S2 cells (HEK-293 line with an ATXN2-luciferase reporter) viability, CellTiter-Fluor protease fluorescence, 24 h; Potency, µM (series often up to 56.7 µM), most hits filed as cytotoxic; hit rate 0.49% among 400,000; also: potency is read from the fitted curve at half-maximal effect; nearly all actives have a fitted effect of over 40% in size
ATXN2 expr inh = ATXN2 expression inhibition; HEK-293 ATXN2-luciferase reporter, luminescence, 24 h; Potency, µM (doses to about 57 µM), inactives show at the highest dose activity change, negative = inhibition, usual class: inhibitors; hit rate 0.72% among 360,000; also: potency is read from the fitted curve at half-maximal effect; % is scaled to controls: 0 for no effect and ±100 for the full control effect; nearly all actives have a fitted effect of over 55% in size
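qHTS (up to 57 uM final) was run with 24 h compound exposure of reporter cells at 37 °C. Each well was multiplexed: SteadyGlo luminescence measured ATXN2-luciferase expression after a fluorogenic Gly-Phe-AFC viability readout (25 uM final).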
MCF10A rerep = inducers of DNA re-replication in MCF 10A breast cells. MCF 10A DNA re-replication, Hoechst nuclear intensity, 48 h. Potency, µM (titrated, usually from 46.1 µM), for inactives: at the top dose activity, positive = re-replication, most hits filed as activators. hit rate 2.9% among 350,000. AID 624296; also: potency is read from the fitted curve at half-maximal effect; % of control where 0% means no effect; nearly all actives have a fitted effect of over 50% in size
SW480 rerep = induces DNA re-replication in SW480 colon adenocarcinoma cells | SW480 DNA re-replication, Hoechst DNA content imaging, 48 h | Potency, µM (highest dose often 46.1 µM), for inactives: at the highest dose re-replication activation, hits mostly activators | hit rate 1.8% among 340,000 | AID 624297; also: potency is read from the fitted curve at half-maximal effect; % of control where 0% means no effect; nearly all actives have a fitted effect of over 55% in size
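Compounds, transferred as 23 nL by pin tool, were incubated with cells for 48 hr; DNA content per nucleus was then quantified by Hoechst staining and fluorescence plate imaging.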
IL1B secr inh = inhibitors of inflammasome signaling (IL-1 beta secretion) | THP-1 LPS/ATP IL-1B secretion, AlphaLISA, 16 h; active compounds read low | hit rate 4.7% among 360,000 | activity change, % at 57.5 µM; in the data active = activity change below about -50%; inconclusive = mostly about -30% to -49%; also: % is scaled to controls: 0 for no effect and ±100 for the full control effect
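Secreted IL-1B measured by AlphaLISA bead assay after 16 h compound exposure of THP-1 cells; compounds (final up to 57.5 uM) added 1 h before LPS (250 ng/mL) and ATP (1.25 mM) stimulation; lower signal means less secretion.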
PINK1 expr mod = changes PINK1 expression | hit rate 0.2% among 410,000 | Potency, µM (titrated, usually from 76.6 µM), without a hit: at the top dose activation (PINK1 increase), actives largely listed as activators | PINK1 immunofluorescence, high-content cytometry, 24 h; active = well fitted activation curve with a large enough effect; inconclusive = small, poorly fitted or top-dose-only effect; cell line not stated here; also: potency is read from the fitted curve at half-maximal effect; % of control where 0% means no effect; nearly all actives have a fitted effect of over 65% in size
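Decision-based qHTS: stable cells, 24 h exposure to five compound concentrations, CCCP as control. Fixed cells stained for PINK1 plus nuclear, mitochondrial and cell markers, cytometer read.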
* hit, by the source's call; i = inactive; ? = inconclusive; / = not tested or not shown; ! = not confirmed by another sample; [ ] = remark or other dose. Unless noted, calls follow the shape of the dose curve; as a rule, active = well fitted curve in the direction sought with a large enough effect; inconclusive = small, poorly fitted or top-dose-only effect, or another doubt; inactive = no such curve, though single readings can be large; an effect the other way counts as inactive or inconclusive.

SMILES | S2 tox | ATXN2 expr inh | MCF10A rerep | SW480 rerep | IL1B secr inh | PINK1 expr mod
O=c1[nH]c(=O)n([C@H]2C[C@@H](O)[C@@H](CO)O2)cc1I | / | 0% | / | / | / | /
COc1ccccc1Cc1nc2ccccc2nc1SCC(=O)NCc1ccccc1Cl | / | / | / | / | / | -2%
CC(=O)c1cccc(CN2CCC(C(=O)Nc3ccc(Oc4cccnc4)cc3)CC2)c1 | i | -13% | ? | 2% | i | 1%
Cc1ccc(C(=O)N(C)c2ccc(OCC(=O)N3c4ccc(C)cc4C4CN(C)CCC43)cc2)cc1 (centres undefined) | i | -31% | 14% | 9% | -60* | -3%
COc1ccc2cc(C(=O)/C=C/c3cc(OC)c(O)c(OC)c3)ccc2c1 | ? | -14% | 9.2µM* | ? | -98* | -3%
CCOC(=O)CCC(NC(=O)c1ccc(Nc2nc3ccccc3nc2C(=O)OCC)cc1)C(=O)OCC (centres undefined) | 30µM* | 27µM* | 15% | 7% | -4 | 0%
CCOC(=O)N1CCC(NC(=O)c2cc(S(=O)(=O)N3CCOCC3)ccc2F)CC1 | ? | 3% | -3% | -4% | 9 | 4%[38.3 µM]
Cc1cccc2cc(CN(C(=O)c3ccc(-c4ccc(F)cc4)cc3)C3CC3)c(N3CCC(O)CC3)nc12 | i | / | / | / | / | 1%
Cc1cc(-c2ccc(CC(=O)Nc3ccc(-c4cccnc4)cc3)cc2)ccn1 | / | -6% | / | / | / | /
Nc1c(C(=O)Nc2ccc(OC(F)(F)F)cc2)nnn1Cc1ccccc1 | ? | 9% | / | / | / | 2%
Cc1ccc(S(=O)(=O)Cn2nnnc2C(CC(C)C)N2CCN(C(=O)c3ccco3)CC2)cc1 (centres undefined) | i | 11% | -4% | -3% | -2 | -1%
Cc1ccc(S(=O)(=O)Nc2ccc3nc(-c4cccn4C)[nH]c3c2)cc1 | ? | -13% | 14% | -4% | -50* | 3%
CCOC(=O)C1=C(N)Oc2cc(O)ccc2C1c1ccc(C)cc1 (centres undefined) | i | -26% | ? | 9% | -72* | -2%
COc1ccc2nc(N/C(N)=N/C(=S)Nc3cccc(C)c3)nc(C)c2c1 | i | -12% | 26% | 15% | -56* | 6%
O=C(C1CCCN1S(=O)(=O)c1ccc(Cl)cc1)N1CCN(c2ccccc2)CC1 (centres undefined) | i | 3% | 6% | 4% | -2 | 1%
COC(=O)c1cc2sccc2n1Cc1nc(-c2ccc(C)cc2)oc1C | i | 90% | / | / | / | 2%
COc1ccc(NC2=NCC(Cc3ccc(Br)cc3)S2)cc1 (centres undefined) | ? | ? | ? | ? | -91* | 3%
Cc1ccc(SCc2nc3ccccc3n2CC(=O)Nc2ccc(Cl)cc2)cc1 | i | -23% | ? | 16% | -2 | ?
Cc1[nH]c2ccccc2c1C(=O)C(C)OC(=O)c1ccc([N+](=O)[O-])o1 (centres undefined) | i | -24% | 23µM* | ? | -62* | 2%
Cc1ccccc1NC(=O)c1sc2nc3c(c(-c4ccco4)c2c1N)CCC3 | i | 3% | ? | 9.2µM* | -69* | 6%
Cc1csc2sc(-c3ccnc(SCC(=O)NCc4ccccc4)n3)c(C)c12 | i | -1% | ? | 18µM* | 75 | 0%
O=C(O)CCC(=O)N1CCN(S(=O)(=O)c2ccc3ccccc3c2)CC1 | i | 21% | 0% | 9% | -2 | 0%
COc1cc(OC)c2c(-c3cccc(-c4ccoc4)c3)cc(=O)oc2c1 | ? | ? | 7.3µM* | ? | 69 | 4%
CC(C)Cn1c(N)c(C(=O)COC(=O)CC23CC4CC(CC(C4)C2)C3)c(=O)n(C)c1=O | ? | ? | 12µM* | 2% | ? | 6%
O=C[C@H](O)[C@@H](O)[C@H](O)[C@H](O)CO | i | / | / | / | / | /
SMILES | S2 tox | ATXN2 expr inh | MCF10A rerep | SW480 rerep | IL1B secr inh | PINK1 expr mod
Cc1ccc(NC(=O)Cn2cc(C=O)c3ccccc32)cc1 | i | -9% | 29% | 15µM* | 65 | 9%
Cc1cc(C(C)(C)C)cc(C)c1Cn1c2[n+](c3ccc(C(F)(F)F)cc31)CCCCC2 | i | ? | ? | -10% | -108* | ?
NC(Cc1ccccc1)c1csc(Nc2nccc(C(F)(F)F)n2)n1 (centres undefined) | i | ? | / | / | -12 | 0%
Cc1ccc(C)c(C2NC(=O)c3ccccc3N2)c1 (centres undefined) | i | / | 2.3µM* | 7.3µM* | 10 | 7%
CCOC(=O)C1(Cc2cccc(OC)c2)CCN(Cc2ccc(OC)c(O)c2)CC1 | ? | -20% | 15% | 40% | ? | -2%
COCCN1Cc2cc3cc(C)ccc3nc2SC1=Nc1ccc(OC)cc1 | i | -9% | 12% | ? | -53* | 0%
COc1ccc(-n2c(CNC(=O)c3ccccc3C(F)(F)F)nnc2SC)cc1 | i | / | / | / | / | 0%
CN(C)c1ccc(C(CNS(=O)(=O)c2ccc(F)cc2)c2c[nH]c3ccccc23)cc1 (centres undefined) | i | 17% | 21µM* | 12% | -64* | 13%
O=C(NC(=S)Nc1ccc(Cl)c(C(=O)O)c1)c1cccc(COc2ccccc2)c1 | i | 5% | 18% | 4% | 20 | 0%
COc1ccccc1C(=O)NC(C)c1cccc2ccccc12 (centres undefined) | i | -10% | ? | -21% | -24 | 0%
COc1cc(CNCc2ccccn2)ccc1OCc1c(Cl)cccc1Cl | i | -21% | ? | ? | ? | -5%[38.3 µM]
O=C(Nc1ccc(Cl)c(Cl)c1)Nc1nccs1 | ? | / | 13µM* | 2.3µM* | -10 | ?
O=C(NCCC1=CCCCC1)c1coc(=O)c(Br)c1 | / | ? | 12µM* | 9.2µM* | 0 | 25%
CCC(C)(C)C1CCc2c(sc(NC(=O)c3ccccc3C(=O)O)c2C#N)C1 (centres undefined) | i | 14% | 18µM* | 15% | 4 | 2%
O=C(Nc1cc(C(F)(F)F)ccc1-n1cncn1)c1ccc(Br)cc1 | i | -32% | 1% | -2% | ? | -1%
OC(COc1ccccc1)CN1CCCCC1 (centres undefined) | i | 3% | -10% | 0% | -6 | -4%
COC(=O)Cn1cnc2c(C#N)c3n(c2c1=O)CCCCC3 | i | 0% | 16% | -1% | 10 | 0%[38.3 µM]
COc1ccccc1NC(=O)COc1ccc(Br)cc1CO | i | 3% | 3% | -16% | 4 | -6%[38.3 µM]
Cc1ccc(C)c(Cn2nnc3c(=O)[nH]c(C4CCN(S(=O)(=O)c5ccc(S(=O)(=O)NC6CC6)cc5)CC4)nc32)c1 | i | -2% | 1% | 22% | -54* | 1%
Brc1ccc(-c2csc(NNC3=NCCCCC3)n2)cc1 | ? | -23% | ? | 3% | -53* | 27%
CCOCCc1nn2c(=O)cc(COC(=O)c3ccc4c(c3)OCO4)nc2s1 | i | 7% | / | / | / | 0%
